Screening data from PubChem BioAssay.
CYP2C9 inh – blocks human cytochrome P450 2C9; actives 20% (n = 96,000); inhibition, % at 5 µM; CYP2C9 Supersomes, luciferin-H conversion, luminescence; P11712;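 active means blocking of liver enzyme CYP2C9 beyond about 50% at 5 µM, limit read from the data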
Target sequence (P11712 whole entry, looked up): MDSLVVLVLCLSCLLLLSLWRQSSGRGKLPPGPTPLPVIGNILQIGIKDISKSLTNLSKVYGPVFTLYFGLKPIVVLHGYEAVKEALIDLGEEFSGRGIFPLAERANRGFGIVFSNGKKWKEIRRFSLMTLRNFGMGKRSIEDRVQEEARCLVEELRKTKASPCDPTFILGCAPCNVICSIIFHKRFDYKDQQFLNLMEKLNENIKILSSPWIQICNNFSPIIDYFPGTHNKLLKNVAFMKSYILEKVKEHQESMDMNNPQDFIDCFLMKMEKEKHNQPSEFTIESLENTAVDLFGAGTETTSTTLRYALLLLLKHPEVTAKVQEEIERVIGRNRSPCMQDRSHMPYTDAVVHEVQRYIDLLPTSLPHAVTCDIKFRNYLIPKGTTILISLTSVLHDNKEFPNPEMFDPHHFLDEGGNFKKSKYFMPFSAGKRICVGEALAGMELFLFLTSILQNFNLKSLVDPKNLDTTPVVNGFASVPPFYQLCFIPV
CYP2C19 act – activators of human cytochrome P450 2C19 | activation factor at 5 µM | AID 1025 | P33261 | recombinant CYP2C19, luciferin-H EGE luminescence; hits give high values; 0 = fully inhibited enzyme, 1 = untreated enzyme | 96,000 tested, under 10 active;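 active means activation factor of at least 2 at 5 µM in the primary screen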
CYP2C19 inhib – inhibitors of human CYP2C19; P33261; CYP2C19 Supersomes, luciferin-H EGE luminescence, 30 min; inhibition, % at 5 µM; actives 21% (n = 96,000); AID 778;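 active means CYP2C19 inhibition above a set limit at 5 µM in the primary screen, cut at about 50% in these data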
CYP2C9 act – CYP2C9 (human) activation | recombinant CYP2C9, luciferin-H conversion, luminescence; hits give high values; factor 1 = untreated enzyme, 0 = blocked | activation factor at 5 µM | actives 1.4% (n = 96,000) | AID 1024;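 active means activation factor of 2 or more for CYP2C9 at a 5 µM dose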
PostGolgi ctrl – growth of the yeast control strain, post-Golgi counter-screen | efflux-deficient yeast background strain, growth absorbance A615, 16 h | inhibition, % at 10 µM | actives 5% (n = 98,000)
PostGolgi yeast – growth inhibition of a yeast mutant, post-Golgi transport screen; inhibition, % at 10 µM; post-Golgi transport phenotypic cell assay; actives 0.9% (n = 98,000);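 further: yeast cells grown in 1536-well plates; yeast grown about 18 h at 30C before absorbance read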
Large screens that a line does not name were inactive. Hits are enriched below; roughly 32% of the tested compounds scored in any of these assays. Unless noted, no stated cut-off is given here; in the data, active means inhibition above about 30%; inactive means the rest.

CCC(COC(=O)Nc1cccc(C)c1)NC(=O)OCC(C)C (stereo not given)	CYP2C9 inh 55, CYP2C19 inhib 93
Cc1nnc(Nc2ccc3c(c2)ncn3C)c2ccccc12	CYP2C19 inhib 83
CC1(C)NC(=O)N(CCCSc2ccc(Cl)cc2)C1=O	CYP2C9 inh 62, CYP2C19 inhib 93
CCn1cc(CNC(=O)c2cc(-c3ccccc3OC)nc3ccccc23)c(C)n1	none
O=C(CCSc1ccc(Cl)cc1)c1cccs1	none
CCc1ccc(NC(=O)c2ccccc2NC(=O)C2CCCO2)cc1 (stereo not given)	CYP2C9 inh 59
COCCNC(=O)Cn1nc(C(F)(F)F)cc1C	none
CC(C)c1nnc(NC(=O)C2CCCCC2)s1	none (no result: CYP2C9 inh, CYP2C19 act, CYP2C19 inhib, CYP2C9 act)
O=C(NCc1ccccc1)N1CCC(c2nc3ccccc3[nH]2)CC1	none
Cc1ccc(NC(=O)c2ccco2)c(NC(=O)Cc2cccs2)c1	none
CCOc1ccc(CNC(=O)CCn2c(=O)oc3ccccc32)cc1OC	none
Cc1ccc(C(=O)NCCSc2ccc(Cl)cc2)cc1S(=O)(=O)Nc1ccccc1	CYP2C9 inh 52
CCOc1ccccc1N(CC(=O)Nc1ccc(C)cc1)S(C)(=O)=O	CYP2C19 inhib 71
C=CCC(C)(NCc1ccccc1)c1ccco1 (stereo not given)	none
CCN(CC)S(=O)(=O)c1ccc(C(=O)OCn2nnc3ccccc3c2=O)cc1	CYP2C9 inh 77.5, PostGolgi ctrl 78.0, PostGolgi yeast 89.5
COc1ccc(NC(=O)Nc2ccccc2C)c(OC)c1	none
Cn1c(Cc2c[nH]c3ccccc23)n[nH]c1=S	CYP2C19 inhib 67
O=C(O)COc1ccc(C(=O)Cc2ccc3c(c2)OCCCO3)c(O)c1	none
CN(C)Cc1cc(C(C)(C)c2cc(CN(C)C)c(O)c(CN(C)C)c2)cc(CN(C)C)c1O	none (no result: CYP2C9 inh, CYP2C19 act, CYP2C19 inhib, CYP2C9 act)
Fc1ccccc1Cc1nnc2n1N=C(c1ccc(Cl)cc1)CS2	CYP2C9 inh 56
CCC(c1nnc(SCC(=O)NC23CC4CC(CC(C4)C2)C3)o1)N(C)C (stereo not given)	none
COc1ccc(OC)c(-c2cc(C(=O)Nc3cccc(Cl)c3)no2)c1	CYP2C9 act 2.2
CC(=O)Nc1ccc(S(=O)(=O)N2CCN(c3cccc(C)c3C)CC2)cc1	CYP2C9 inh 75.4, PostGolgi ctrl 50.6
O=C(COC(=O)c1cccnc1Nc1ccccc1F)NCc1ccc2c(c1)OCO2	none
Cc1ccc(C(=O)OCc2nnc(-c3ccccc3)o2)o1	CYP2C19 inhib 80
CCC(=O)c1c[nH]c(C(=O)NCCCn2ccnc2)c1	CYP2C9 inh 82.9, CYP2C19 inhib 75.5
Cc1nc2sc(C(c3cccc(F)c3)N3CCC(C)CC3)c(O)n2n1 (stereo not given)	CYP2C19 inhib 80, PostGolgi ctrl 31
C=CCNC(=O)NC(=O)COC(=O)COc1ccc(Br)cc1F	none
CC(=O)NN1C(=O)c2ccc(Oc3cccc([N+](=O)[O-])c3)cc2C1=O	none
CC1CCN(c2nnc(NC(=O)Cn3c(=O)oc4ccccc43)s2)CC1	none
COc1nnc(-c2ccc(N3CCOCC3)c(NC(=O)c3ccccc3)c2)c2ccccc12	CYP2C9 inh 70, CYP2C19 inhib 81
O=C(NC1CCCCCCC1)c1ccc2c(c1)N(Cc1ccc(F)cc1)C(=O)CS2=O (stereo not given)	none
CCOC(=O)C1CCCN(C(=O)C2CCCN(S(C)(=O)=O)C2)C1 (stereo not given)	none
O=C(CN1C(=O)c2ccccc2C1=O)Nc1ccccc1C(=O)N1CCCC1	none
Cc1ccc(S(=O)(=O)c2c(C)nn(C(C)(C)C)c2OC(=O)c2cccs2)cc1	CYP2C9 inh 90.3, CYP2C19 inhib 93.9
COC(=O)c1ccc(CSc2nccn2C)cc1	CYP2C19 inhib 65
O=C(NCCC1=CCCCC1)c1ccc2c(c1)N(Cc1ccccc1)C(=O)CS2	CYP2C9 inh 75
CCCn1nc(-c2nnc(-c3ccc(C)c(C)c3)o2)c2ccccc2c1=O	none
O=C(CN1C(=O)CCSc2ccccc21)Nc1ccccc1	CYP2C9 inh 70.3, CYP2C19 inhib 91.5
Cc1onc(-c2ccccc2Cl)c1C(=O)NCc1ccccn1	none
Cc1cc(C)c(S(=O)(=O)c2ccccc2)c(Cl)n1	CYP2C19 inhib 69, CYP2C9 act 3.2
COc1cc(OC)c(C2=NOC(C(=O)N3CCc4ccccc4C3)C2)cc1Cl (stereo not given)	CYP2C19 inhib 59, CYP2C9 act 2.1
Cc1ccc(SCCNS(=O)(=O)c2ccc3c(c2)OCCO3)cc1	PostGolgi ctrl 46.3 (no result: CYP2C9 inh, CYP2C19 act, CYP2C19 inhib, CYP2C9 act)
CSc1cc(/C=N/O)c(SC)s1	CYP2C19 inhib 65.6
COC(=O)c1ccc(N2CCC(C)CC2)c(N)c1	CYP2C19 inhib 60
O=C(Nc1ccccc1)N1C(=O)C2(OCCO2)c2ccccc21	none
O=C(CN1C(=O)c2cccc3cccc1c23)NCC1CCCO1 (stereo not given)	CYP2C9 act 3.5 (no result: PostGolgi ctrl, PostGolgi yeast)
CCOC(=O)c1c(NC(=O)CSc2nnnn2-c2ccc(OC)cc2)sc(C)c1C	none
CCOC(=O)C1=C(c2ccccc2)Nc2ncnn2C1c1cccc(OC)c1OC (stereo not given)	none
N#CC1=C(SCC(=O)NC23CC4CC(CC(C4)C2)C3)NC(=O)C(C#N)C12CCCCC2 (stereo not given)	none (no result: CYP2C9 inh, CYP2C19 act, CYP2C19 inhib, CYP2C9 act)
O=C(C(Cc1ccc(Cl)cc1)NS(=O)(=O)c1ccccc1)N1CC[C@@]2(O)CCCC[C@H]2C1 (stereo not given in full)	CYP2C9 inh 87.8, CYP2C19 inhib 69.5
CC(C)(C)NC(=S)Nc1ccc(Br)cc1	none
CCOC(=O)CN1CC23C=CC(O2)C(C(=O)Nc2ccc(F)c(C)c2)C3C1=O (stereo not given)	PostGolgi ctrl 36
Cc1ccccc1C(=O)Nc1nc(=S)ss1	CYP2C9 inh 81
COC(=O)CSC1=C(C#N)C(c2ccccc2)CC(=O)N1 (stereo not given)	none
CCOC(=O)Cn1nc(-c2ccc(F)cc2)oc1=O	CYP2C19 inhib 57.6
C=CCNC(=O)c1onc(CSc2ccc(OC)cc2)c1C(=O)O	CYP2C9 inh 52
COC(=O)C(Cc1ccc(O)cc1)NC(=O)C(C)Oc1ccccc1 (stereo not given)	CYP2C9 inh 58, CYP2C19 inhib 94
CCOc1ccc(C2OC(=O)Cc3cc(OC)c(OC)cc32)cc1 (stereo not given)	none
